Sampled rows, rich in hits. Any-hit rate of the full collection: about 19%.
ELG1 repair inh: qHTS screen for small molecules that inhibit ELG1-dependent DNA repair in human embryonic kidney (HEK293T) cells expressing luciferase-tagged ELG1 | AID 504467, 2011 | 2.3% of 330,000 active | HEK293T ELG1-luciferase reporter, luminescence, 16 h; DNA damage induced by 5-fluorouridine | Potency, µM (doses to about 46.1 µM), hits mostly inhibitors; further: nearly all actives have a fitted effect of over 55% in size
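Overnight (16 hr) co-exposure of 2,000 cells/well to 5-fluorouridine and compound at 37 °C preceded detection. Luciferase was quantified via ONE-Glo luminescence; loss of signal denotes inhibition.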
TDP1 cell CPT: qHTS for Inhibitors of human tyrosyl-DNA phosphodiesterase 1 (TDP1): qHTS in cells in presence of CPT | 12% of 420,000 active | chicken DT40 Tdp1-/-;hTDP1 cells + 20 nM CPT, ATP luminescence, 48 h | Potency, µM (titrated, usually from 46.2 µM), most hits filed as inhibitors | AID 686979, 2013; further: nearly all actives have a fitted effect of over 55% in size
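Chicken DT40 Tdp1-/- cells stably complemented with human TDP1 were seeded at 400 cells/well in medium containing 20 nM camptothecin, exposed to pin-transferred compounds, and grown at 37 °C for at least 48 hr. Viability was read as ATP luminescence.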
HT1080 IDH1KD tx: qHTS for induction of synthetic lethality in tumor cells producing 2HG: qHTS for the HT-1080-IDH1KD cell line; HT-1080 IDH1 knockdown viability, ATP luminescence, 48 h; Potency, µM (top dose mostly 46.1 µM), actives largely listed as cytotoxic; 2% of 360,000 active
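After a 2 h attachment period, IDH1KD HT-1080 cells took pin-transferred compound for 48 h at 37 °C; ATP-based luminescence after 10 min room-temperature reagent incubation reported viability.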
HT1080-NT tox: qHTS for induction of synthetic lethality in tumor cells producing 2HG: qHTS for the HT-1080-NT fibrosarcoma cell line; HT-1080-NT fibrosarcoma viability, CellTiter-Glo ATP luminescence, 48 h; Potency, µM (top dose mostly 46.1 µM), most hits filed as cytotoxic; 1.6% of 360,000 active; AID 686970, 2013;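 further: NT is the 2HG producing partner of a matched IDH1 knockdown line; nearly all actives have a fitted effect of over 55% in size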
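Compounds were tested in concentration-response format on HT-1080-NT cells for 48 hours at 37 degrees C. Cell viability came from CellTiter-Glo luminescence; curves were classified by r2, response magnitude and activity.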
IL1B secr inh: qHTS for Inhibitors of Inflammasome Signaling: IL-1-beta AlphaLISA Primary Screen. THP-1 LPS/ATP IL-1B secretion, AlphaLISA, 16 h; active compounds read low. activity change, % at 57.5 µM. 4.7% of 360,000 active; in the data active means activity change below about -50%; inconclusive means mostly about -30% to -49%
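Secreted IL-1B measured by AlphaLISA bead assay after 16 h compound exposure of THP-1 cells; compounds (final up to 57.5 uM) added 1 h before LPS (250 ng/mL) and ATP (1.25 mM) stimulation; lower signal means less secretion.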
TDP1 cell noCPT: qHTS for Inhibitors of human tyrosyl-DNA phosphodiesterase 1 (TDP1): qHTS in cells in absence of CPT; 15% of 420,000 active; Potency, µM (highest dose often 46.2 µM), most hits filed as inhibitors; DT40 Tdp1-/- hTDP1 cells, no CPT, ATP luminescence, 48 h; further: nearly all actives have a fitted effect of over 55% in size
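Stably hTDP1-transfected Tdp1-null chicken DT40 cells were treated with library compounds minus camptothecin and grown for at least 48 hr at 37 °C, after which cellular ATP was quantified by luminescence.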
Hits are given with their value; . = inactive; ? = inconclusive; / = no result given. Unless noted, the call rests on the fitted dose curve; in most records, active means well fitted curve in the direction sought with a large enough effect; inconclusive means small, poorly fitted or top-dose-only effect, or another doubt; inactive means no such curve, though single readings can be large; an effect the other way counts as inactive or inconclusive.

SMILES	ELG1 repair inh	TDP1 cell CPT	HT1080 IDH1KD tx	HT1080-NT tox	IL1B secr inh	TDP1 cell noCPT
CC(O)(c1cccnc1)c1nc(-c2ccc3c(c2)OCO3)cs1 (stereo not drawn)	/	16µM	.	.	.	?
COc1ccc(C(CCN2CCOCC2)c2c(OC)cc(OC)c3ccc(=O)oc23)cc1 (stereo not drawn)	?	?	.	.	.	21µM
Cc1csc(-c2cnn(-c3ccccc3)c2NC(=O)c2ccc(C(F)(F)F)cc2)n1	.	?	.	.	.	23µM
Cc1ccc(-c2[nH]c(-c3ccc(Cl)cc3)nc2SCC(=O)NCC2CCCO2)cc1 (stereo not drawn)	?	?	.	.	.	4.1µM
COc1ccc(NC(=O)CC2Nc3cc(C)c(C)cc3NC2=O)c([N+](=O)[O-])c1 (stereo not drawn)	.	?	.	.	.	5.8µM
S=C(NCc1ccccc1)N1CCCCC1	.	.	.	.	.	.
C=CCN(CC=C)S(=O)(=O)c1ccc(C(=O)Nc2nnc(COC)o2)cc1	?	?	?	.	.	16.4µM
COc1ccc(/C=N/Nc2nc(Nc3ccccc3)nc(N3CCCC3)n2)cc1	?	?	.	.	.	?
Cn1sccc1=O	.	2.9µM	?	?	-53	2.9µM
O=C(COCc1cc(-c2cccs2)on1)NCc1ccc(Cl)cc1	/	.	/	/	/	.
CCn1c(N2CCN(S(=O)(=O)c3ccccc3C(F)(F)F)CC2)nc2ccccc21	?	?	.	?	-52	16µM
COC(=O)C(/C=N/O)NC(=O)c1ccccc1 (stereo not drawn)	.	.	.	.	.	.
O=C(NCC(c1ccco1)N1CCc2ccccc2C1)c1ccc([N+](=O)[O-])cc1 (stereo not drawn)	?	?	.	.	.	23.1µM
O=C(Nc1ccccc1N1CCN(c2ccc(F)cc2)CC1)c1ccccc1	?	23µM	.	.	?	18µM
CCC(C)C(CO)NCCCn1cnc2c(OCc3ccccc3)ncnc21 (stereo not drawn)	/	.	.	.	.	.
CN(c1ccccc1)S(=O)(=O)c1ccc(NC(=S)NC(=O)C2CC2)cc1	.	?	.	.	.	12µM
N#CC1=C2CCCCC2(O)NC1=O (stereo not drawn)	/	.	.	.	.	.
CCCC(=O)n1nc(-c2cccnc2)nc1NCc1ccccc1	.	.	.	.	.	.
Cc1ccc(-n2ncc(C(=O)NCc3ccco3)c2C2CCN(C(=O)OC(C)(C)C)CC2)cc1C	/	16µM	/	/	/	?
C[C@H]1CN([C@@H](C)CO)C(=O)Cc2cc(NC(=O)CCC(F)(F)F)ccc2O[C@H]1CN(C)S(=O)(=O)c1ccc(F)cc1	.	7.3µM	?	12µM	.	6.5µM
Cc1cccc(C)c1Nc1c(-c2ccc(O)cc2)nc2sccn12	/	6.5µM	/	/	/	7.3µM
CN(CC(=O)Nc1ccccc1)CC(=O)Nc1ccccc1Cl	?	.	.	.	.	.
Cc1cccc(CCNC(=O)C2CCC(CNS(=O)(=O)c3ccccc3)CC2)c1 (stereo not drawn)	/	.	/	/	/	?
COC(=O)[C@]12CCCCC=C1N(Cc1ccco1)C(=O)[C@H](CC(=O)NCCC(C)C)C2	/	?	.	.	.	?
Cc1ccc(O)c(C(=O)c2cc(C#N)c(=O)n(Cc3ccccc3)c2)c1	.	16.4µM	?	.	.	9.2µM
SMILES	ELG1 repair inh	TDP1 cell CPT	HT1080 IDH1KD tx	HT1080-NT tox	IL1B secr inh	TDP1 cell noCPT
NC(C(=O)O)c1cc(O)cc(O)c1 (stereo not drawn)	/	.	/	/	/	.
CCc1cc(OCCN(C)C)ccc1Cl	.	.	.	.	.	.
COc1cccc(-c2cnc3c(NC=O)cc(-c4cccc(NC(C)=O)c4)cn23)c1	/	18µM	?	?	.	21µM
COc1ccc(Cl)cc1NC(=O)c1nn(-c2ccc(C)cc2)c(=O)n(C)c1=O	/	16µM	/	/	/	.
CCOC(=O)c1cc2c(=O)n3ccccc3nc2n(Cc2ccco2)c1=NC(=O)c1ccc(OC)cc1	?	6.5µM	.	.	.	5.2µM
CCn1cnc2c(=O)oc3ccc(S(=O)(=O)N4CCN(c5cc(C)ccc5C)CC4)cc3c21	/	.	/	/	/	.
CCCOc1ccc(F)cc1-c1cc(C(=O)NCc2cccc(C(F)(F)F)c2)[nH]n1	/	21µM	?	?	.	18µM
